In article PMC4552634, “A New Set of Chemical Starting Points with Plasmodium falciparum Transmission-Blocking Potential for Antimalarial Drug Discovery” (PLoS ONE, 2015):
Screen size: about 13,000 compounds; about 3,200 (25%) showed an effect of 50% or more. This is one part of the list.

Tested on: P. falciparum stage V gametocytes
Parameters: BacTiter-Glo ATP luminescence viability of purified stage V gametocytes in 384-well plates, per cent inhibition versus DMSO
Conditions: 48 h, 5 µM; inhibitor

Row | SMILES | % Inhibition [%]
1 | Cc1c(C(=O)N2CCCC(C(F)(F)F)C2)sc2cccc(F)c12 (stereo not drawn) [TCMDC-124598] | 6.461
2 | CN(C)C(CNC(=O)c1cc(-c2ccncc2)c(-c2ccc(NC(=O)Nc3cccc(Cl)c3)cc2)o1)c1ccccc1 (stereo not shown) [TCMDC-135781] | -15.22
3 | O=C(Nc1nccs1)c1sc2ccccc2c1O [TCMDC-124521] | -6.294
4 | CC(Nc1ccnc2cc(Cl)ccc12)c1ccc(S(N)(=O)=O)cc1 (stereo not drawn) [TCMDC-125107] | 16.92
5 | O=C(/C=N/O)Nc1ccccc1[N+](=O)[O-] [TCMDC-123981] | -3.715
6 | N#Cc1c(F)cc(N2CCC(NCC[C@H](N)Cc3ccc(F)c(F)c3)CC2)cc1F [TCMDC-132121] | 103.9
7 | C=C[C@H]1CN2CC[C@H]1C[C@H]2[C@H](OS(=O)(=O)O)c1ccnc2ccccc12 [TCMDC-138341] | 14.93
8 | Cc1ccnc(Nc2nc(-c3ccccn3)cs2)c1 [TCMDC-125769] | 115.7
9 | Cc1ccc(-n2c(Sc3ncnc4sccc34)nnc2N2CCCC2)cc1 [TCMDC-125247] | 65.97
10 | O=C(/C=C/c1ccc(Cl)cc1)NCCCCCN1CCCC(C(=O)Nc2ccc(F)c(Cl)c2)C1 (stereo not drawn) [TCMDC-136113] | 4.941
11 | O=C(N/C(=C/c1cccc([N+](=O)[O-])c1)c1nc2ccccc2[nH]1)c1cccc(Br)c1 [TCMDC-123667] | 25.9
12 | CCCN1CCC=C(c2cccc(Nc3nccc(Nc4cc(OC)ccc4C)n3)c2)C1 [TCMDC-138668] | 37.96
13 | Nc1nccc2ccc(-c3ccc4nccn4c3)cc12 [TCMDC-133425] | 49.74
14 | COc1cc(Cc2cnc(N)nc2N)cc(OCCCCc2nn[nH]n2)c1OC [TCMDC-138032] | 13.98
15 | O=C(Nc1ccc(Cl)c(C(F)(F)F)c1)c1ccc(Cl)c([N+](=O)[O-])c1 [TCMDC-125647] | -24.24
16 | CCNc1cc(C(=O)N[C@@H](Cc2ccccc2)[C@H](O)CNC(C)Cc2cccc(Cl)c2)cc(N2CCCCS2(=O)=O)c1 (stereo partly shown) [TCMDC-135412] | 76.43
17 | CCC(NCc1ccc(-c2cncc(C(=O)NCC(C)C)c2)cc1)c1ccccc1 (stereo not drawn) [TCMDC-134237] | 15.84

Row | SMILES | % Inhibition [%]
18 | Nn1c(=O)oc2ccc(Cl)cc2c1=O [TCMDC-125519] | 8.283
19 | COc1cccc(CN2CCCC(COC(c3ccc(F)cc3)c3ccc(F)cc3)C2)c1O (stereo not shown) [TCMDC-136038] | -18.09
20 | CS(=O)(=O)c1ccc(CNCc2ccc(-c3cccc(-c4nc5ccc(C(F)(F)F)cc5[nH]4)c3)cc2)cc1 [TCMDC-132897] | 17.9
21 | O=C(NCc1cccc(F)c1)Nc1ccc(-c2ccc(-c3nc4ccc(C(F)(F)F)cc4[nH]3)cc2)cc1 [TCMDC-133287] | -9.31
22 | COc1ccc(S(=O)(=O)N(c2cc(Br)cc3c2OCC3)S(=O)(=O)c2ccc(OC)c(N3CCN(C)CC3)c2)cc1N1CCN(C)CC1 [TCMDC-139809] | 54.84
23 | O=C(NC1CC1)c1ccc(N2CCCCN2CCc2ccccc2)c(C(F)(F)F)c1 [TCMDC-135276] | 0.5792
24 | CCc1c(CCNCCCCCCNCCc2ccc(OC)c(OC)c2CC)ccc(OC)c1OC [TCMDC-132047] | 111.8
25 | O=C(Nc1cccc(CN2CCCN(Cc3ncc[nH]3)CC2)c1)c1ccc2ccccc2c1 [TCMDC-141856] | 45.36
26 | CCOC(=O)NCC(=O)Nc1cccc(-c2cccc(-c3nc4ccc(C(F)(F)F)cc4[nH]3)c2)c1 [TCMDC-137047] | -10.81
27 | COc1ccc(CN2CCCC(N3CC4(OC3=O)c3ccccc3-c3ccccc34)C2)c(O)c1 (stereo not shown) [TCMDC-136068] | 22.8
28 | Cc1ccc(C)c(CN2CCC(CNC(=O)c3cc4ccc5cccnc5c4[nH]3)CC2)c1 [TCMDC-125280] | 17.56
29 | Clc1ccc(-c2cc3c(NCc4ccncc4)nccc3s2)cc1 [TCMDC-135202] | 11.9
30 | NC1=NC2(CCCCC2)N(OCCCCCCCCNc2nc(N)nc(N)n2)C(N)=N1 [TCMDC-140517] | 6.685
31 | CN(C)CCNC(=O)c1cccc(-c2cnc3ccc(NCc4ccc(Cl)c(Cl)c4)nn23)c1 [TCMDC-136677] | 49.91
32 | Cc1cccc2[nH]c(-c3ccc(-c4cccc(NC(=O)c5cnccc5C(F)(F)F)c4)cc3)nc12 [TCMDC-137117] | -14.87
33 | CCCCNc1cc(C)nc(NCc2ccccc2)n1 [TCMDC-123663] | 33.56
34 | Cc1ccc(CON2C(N)=NC(N)=NC2(C)C)cc1C [TCMDC-131660] | 9.174
